CSC inhib – cancer stem cell inhibition. cancer stem cell-like cells viability, luminescence. hit rate 1.1% among 300,000. AID 2717. inhibition, % at 7.5 µM; in the data active = inhibition above about 75%; inconclusive = no clear call, values can overlap the other calls; tested in HMLE shEcad cells
SKKanGAS inh – SKKanGAS growth inhibition; S. pyogenes SKKanGAS, kanamycin growth, BacTiter-Glo, 6 h; inhibition, % at 7.5 µM; hit rate 1.3% among 300,000;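 active = mean replicate score, as percent of positive control median, at least 50; inconclusive = mean below 50 but one replicate at or above 50; inactive = mean and every replicate below 50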;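 also: strain carries kanamycin resistance gene driven by streptokinase promoter and grows in 40 µg/ml kanamycin; loss of luminescence reflects streptokinase promoter inhibition or plain growth inhibition; 0% = median of DMSO wells and 100% = positive control at its reference dose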
aSyn 5UTR inh – MLPCN primary screen, SNCA 5' untranslated region; inhibition, % (tested at 7.5 µM); hit rate 0.82% among 300,000; AID 1813; alpha-synuclein 5'UTR reporter, inhibitor activity; in the data active = inhibition above about 60%; inconclusive = no clear call, values can overlap the other calls;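 also: H4 neuroglioblastoma cells stably carrying SNCA 5'UTR luciferase fusion; 0% = DMSO wells and 100% = positive control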
KLF5 inhibitor – suppresses KLF5 promoter-driven expression. DLD-1 KLF5 promoter-luciferase reporter, luminescence. inhibition, % at 5 µM. hit rate 0.23% among 290,000. AID 1700;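 active = inhibition above a per-plate limit of that plate's mean compound inhibition plus 3 SD, cut at about 60% in these data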;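 also: 0% = DMSO wells and 100% = LY294002 at 200 µM; higher means less KLF5 promoter-driven luciferase light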
IEC-6 tox-1 – counter-screen for KLF5 inhibitors: cytotoxicity in IEC-6 cells; IEC-6 cytotoxicity, luminescence viability; inhibition, % at 5 µM; hit rate 0.78% among 290,000; AID 1825;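 also: 0% = plate median of test compound wells and 100% = cytotoxic reference compound wells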
KLF5 inh confirm – confirmation of KLF5 inhibitors; inhibition, % at 4 µM; DLD-1 KLF5 promoter firefly luciferase reporter, luminescence; hit rate 79% among 610; shares compounds with KLF5 inhibitor;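 active = inhibition above a set limit taken from the earlier primary screen, cut at about 63% in these data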;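 also: 0% = DMSO wells and 100% = LY294002 at 200 µM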
IEC-6 tox-2 – counter-screen for KLF5 inhibitors: cytotoxicity in rat IEC-6 cells; shares compounds with KLF5 inhibitor; IEC-6 rat intestinal cells, viability luminescence; inhibition, % at 4 µM; hit rate 56% among 610; AID 1905; in the data active = inhibition above about 23%;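 also: cells exposed to compounds for 48 hours before viability read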
IEC-6 cytotox cf – IEC-6 cytotoxicity, confirmation assay | shares compounds with IEC-6 tox-1 | IEC-6 rat intestinal epithelial viability, luminescence | inhibition, % at 5 µM | hit rate 63% among 1,900 | AID 1907;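 also: 0% = vehicle and 100% = reference cytotoxic drug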
An asterisk follows results filed as active. Shown are actives, neighbours in structure and some others; about 3% of the full set was active somewhere. Rule as the data show it, unless noted: active = inhibition above about 22%; inactive = the rest.

Screening COc1ccc(OC)c(CNC(=O)CCC(=O)N2Cc3cccc(OC)c3Oc3ncccc32)c1 returned CSC inhib -10.6, SKKanGAS inh 5.2, aSyn 5UTR inh -3.0, KLF5 inhibitor -19.5 and IEC-6 tox-1 -5.1.
CCCC(=O)NC(c1ccc(C)cc1)c1ccc2cccnc2c1O (stereo not given) was read as CSC inhib 110.2*, SKKanGAS inh 71.8*, aSyn 5UTR inh 57.5, KLF5 inhibitor 99.2*, IEC-6 tox-1 55.4*, KLF5 inh confirm 87.1*, IEC-6 tox-2 75.3* and IEC-6 cytotox cf 82.8*.
Screening COc1cc(-c2noc(C)c2C#Cc2ccccn2)cc(OC)c1OC returned CSC inhib 82.4*, SKKanGAS inh -13.3, aSyn 5UTR inh 85.8*, KLF5 inhibitor 62.3*, IEC-6 tox-1 81.9*, KLF5 inh confirm 70.9*, IEC-6 tox-2 60.7* and IEC-6 cytotox cf 61.6*.
CCOC(=O)C1CCN(S(=O)(=O)c2ccc(Cl)cc2)CC1 was read as CSC inhib -7.2, SKKanGAS inh -4.8, aSyn 5UTR inh 3.0, KLF5 inhibitor -12.9 and IEC-6 tox-1 -6.9.
COc1cccc(C(=O)Nc2sc3c(c2C#N)CCN(C(C)=O)C3)c1 was read as CSC inhib 9.5, aSyn 5UTR inh -13.7, KLF5 inhibitor 73.5*, IEC-6 tox-1 77.0*, KLF5 inh confirm 79.0*, IEC-6 tox-2 56.0* and IEC-6 cytotox cf 26.2*.
Screening COc1ccc(/C=C2\N=C(C)OC2=O)cc1[N+](=O)[O-] returned CSC inhib -1.3, SKKanGAS inh 4.0, aSyn 5UTR inh -1.7, KLF5 inhibitor -28.1 and IEC-6 tox-1 -4.5.
Screening O=C(Cc1c(F)cccc1Cl)OCC(=O)c1ccc[nH]1 returned CSC inhib -11.9.
Screening COC(=O)c1cc(C(=O)N2CCN(c3cccc(Cl)c3)CC2)cc([N+](=O)[O-])c1 returned CSC inhib 54.1, SKKanGAS inh 6.7, aSyn 5UTR inh 37.5, KLF5 inhibitor 69.6*, IEC-6 tox-1 79.4*, KLF5 inh confirm 75.9*, IEC-6 tox-2 55.8* and IEC-6 cytotox cf 53.0*.
`CC1CCc2c(N3CCC(O)CC3)c(F)cc3c(=O)c(C(=O)O)cn1c23` (stereo not given) gave CSC inhib -1.4.
`CCCC(=O)NC(c1ccc(Cl)cc1)c1ccc2cccnc2c1O` (stereo not given) gave CSC inhib 105.7*, SKKanGAS inh 57.5*, aSyn 5UTR inh 46.6, KLF5 inhibitor 78.1*, IEC-6 tox-1 40.5*, KLF5 inh confirm 82.2*, IEC-6 tox-2 77.4* and IEC-6 cytotox cf 66.9*.
Screening CCOc1ccc(/C=N/Nc2ccc(Cl)nn2)c(O)c1 returned CSC inhib 15.3, SKKanGAS inh 8.3, aSyn 5UTR inh 33.8, KLF5 inhibitor 81.9*, IEC-6 tox-1 93.7*, KLF5 inh confirm 31.2, IEC-6 tox-2 -1.6 and IEC-6 cytotox cf 4.6.
Screening COc1ccc(N/N=C/c2c(C(=O)O)ccc3ccccc23)cc1 returned CSC inhib 109.3*, SKKanGAS inh 25.0, aSyn 5UTR inh 55.8, KLF5 inhibitor 72.8*, IEC-6 tox-1 41.4*, KLF5 inh confirm 91.5*, IEC-6 tox-2 7.4 and IEC-6 cytotox cf 35.8*.
Screening CN(C(=S)NC(=O)c1ccc(Br)o1)c1ccccc1 returned CSC inhib -2.5, SKKanGAS inh 4.1, aSyn 5UTR inh -37.5, KLF5 inhibitor -1.4 and IEC-6 tox-1 7.7.
CCOc1ccc(S(=O)(=O)NCc2ccccn2)cc1NC(=O)c1ccccc1F was read as CSC inhib 53.0, SKKanGAS inh 2.5, aSyn 5UTR inh 75.6*, KLF5 inhibitor 70.2*, IEC-6 tox-1 87.9*, KLF5 inh confirm 80.5*, IEC-6 tox-2 54.9* and IEC-6 cytotox cf 57.6*.
O=c1[nH]c(-c2ccccn2)nc2ccccc12 was read as CSC inhib 8.4, SKKanGAS inh 3.7, aSyn 5UTR inh -96.3, KLF5 inhibitor -125.8 and IEC-6 tox-1 8.1.
COc1ccc(C(=O)c2cc([N+](=O)[O-])ccc2N2CCOCC2)cc1 was read as CSC inhib 39.9, SKKanGAS inh -4.9, aSyn 5UTR inh inconclusive, KLF5 inhibitor 77.3*, IEC-6 tox-1 84.9*, KLF5 inh confirm 82.8*, IEC-6 tox-2 66.2* and IEC-6 cytotox cf 64.0*.
CCN(C(=O)COC(=O)c1cccs1)c1c(N)n(Cc2ccccc2)c(=O)[nH]c1=O was read as CSC inhib -2.5, SKKanGAS inh -5.6 and aSyn 5UTR inh 3.8.
Screening CCn1cc(/C=N/N=C2\CCC3C4CCc5cc(O)ccc5C4CC[C@]23C)c(C)n1 (stereo not given in full) returned CSC inhib 26.4, SKKanGAS inh 21.9, aSyn 5UTR inh -2.2, KLF5 inhibitor -10.1 and IEC-6 tox-1 7.7.
For Cn1nccc1C(=O)Nc1cccc(S(=O)(=O)N2CCOCC2)c1 the results were CSC inhib -21.5, SKKanGAS inh -4.0, aSyn 5UTR inh -3.3, KLF5 inhibitor -11.5 and IEC-6 tox-1 -3.6.
Screening CCCCC(=O)NC(c1ccc(N(C)C)cc1)c1ccc2cccnc2c1O (stereo not given) returned CSC inhib 108.2*, SKKanGAS inh 4.7, aSyn 5UTR inh 62.4*, KLF5 inhibitor 84.5*, IEC-6 tox-1 62.2*, KLF5 inh confirm 88.5*, IEC-6 tox-2 64.4* and IEC-6 cytotox cf 85.9*.
CCc1ccc(NC(=O)COC(=O)CCc2nc3cc(S(=O)(=O)N(CC)CC)ccc3n2C)cc1 was read as CSC inhib 9.3, SKKanGAS inh 2.3, aSyn 5UTR inh 0.5, KLF5 inhibitor -22.7 and IEC-6 tox-1 -3.1.
Cc1ccc(COC(=O)c2cc([N+](=O)[O-])ccc2N2CCOCC2)cc1 was read as CSC inhib 45.5, SKKanGAS inh 0.5, aSyn 5UTR inh 67.9*, KLF5 inhibitor 82.5*, IEC-6 tox-1 87.0*, KLF5 inh confirm 84.1*, IEC-6 tox-2 74.2* and IEC-6 cytotox cf 60.9*.
CCn1c(NCc2ccccc2NS(=O)(=O)c2ccc(C)cc2)nc2ccccc21 was read as CSC inhib 67.9, SKKanGAS inh -7.6, aSyn 5UTR inh 20.7, KLF5 inhibitor 10.2 and IEC-6 tox-1 3.7.
Screening CCCCCCc1cc2cc(C(=O)NCc3ccccc3)c(=N)oc2cc1O returned CSC inhib 27.0, SKKanGAS inh 3.3, aSyn 5UTR inh -14.0, KLF5 inhibitor -23.1 and IEC-6 tox-1 3.8.
CC(C)Oc1cc(N)c(Cl)cc1Cl was read as CSC inhib -2.5, SKKanGAS inh 2.3, aSyn 5UTR inh 13.4, KLF5 inhibitor -37.9 and IEC-6 tox-1 0.4.
Screening COc1ccc(-c2[nH]ncc2CN2CCCC(C(=O)c3cccc(OC)c3)C2)cc1 (stereo not given) returned CSC inhib 2.3, SKKanGAS inh -0.2, aSyn 5UTR inh -0.8, KLF5 inhibitor -7.1 and IEC-6 tox-1 -5.8.
Screening C[C@H]1O[C@H](O[C@H]2[C@H](O[C@@H]3CC[C@@]4(C)C(CC[C@]5(C)C4CC=C4[C@@H]6CC(C)(C)CC[C@]6(C(=O)O[C@@H]6O[C@H](CO)[C@@H](O)[C@H](O)[C@H]6O)CC[C@]45C)C3(C)C)O[C@H](C(=O)O)[C@@H](O)[C@@H]2O)[C@@H](O)[C@@H](O)[C@@H]1O (stereo not given in full) returned CSC inhib 9.2.
